Laboratory results taken from PubChem BioAssay.
Activity calls are given as the source filed them. Unless noted, the rule behind the calls is not given here.

Legend:
[1] = test system: XIP peptide (Xip251-270) binding; test: small-molecule binders of XIP peptide, primary screen, biochemical, small-molecule microarray, fluorescence 635/667 nm, 0.1 µg/mL protein (AID 1182); conditions: fluorescent protein binding, 635 nm, higher = more signal, called active from +8 up or from −8 down
XIP peptide (Xip251-270) = test: small-molecule binders of XIP peptide, primary screen, biochemical, small-molecule microarray, fluorescence 635/667 nm, 0.5 µg/mL protein (AID 1183); conditions: small-molecule microarray binding, fluorescence 635 nm; higher = more signal
[2] = Plasmodium falciparum growth inhibition, primary screen, strain 3D7, DAPI fluorescence, 100 nL (AID 1184);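 note: parasites grown inside human red blood cells in medium with human serum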; conditions: P. falciparum 3D7 growth, 3 d, higher = more signal
[3] = target: Homeobox protein Hox-A13 (Mus musculus) (UniProt Q62424); test: inhibitors of HoxA13-DNA binding, primary screen, biochemical, fluorescence polarization, labeled oligonucleotide (AID 1185); conditions: 15 min, higher = more signal, called active from +8 up or from −8 down
Homeobox protein Hox-A13 (Mus musculus), sequence (Q62424 whole entry, looked up): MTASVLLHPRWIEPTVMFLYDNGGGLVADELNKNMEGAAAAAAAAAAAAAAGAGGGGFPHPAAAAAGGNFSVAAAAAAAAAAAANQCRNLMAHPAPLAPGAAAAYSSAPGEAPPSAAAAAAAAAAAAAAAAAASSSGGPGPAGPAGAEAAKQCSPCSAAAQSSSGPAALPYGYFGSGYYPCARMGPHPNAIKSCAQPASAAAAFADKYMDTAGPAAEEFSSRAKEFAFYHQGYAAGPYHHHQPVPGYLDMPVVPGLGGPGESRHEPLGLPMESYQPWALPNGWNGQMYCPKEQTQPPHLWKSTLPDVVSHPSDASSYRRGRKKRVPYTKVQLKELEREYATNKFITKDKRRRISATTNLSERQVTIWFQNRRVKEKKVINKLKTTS

[4] = inhibitors of hydroxyurea-induced Chk1 phosphorylation, primary screen, imaging, HeLa, phospho-Chk1 antibody, percent positive cells (AID 1186); conditions: hydroxyurea-induced phospho-Chk1 immunofluorescence imaging, higher = more signal
[5] = inhibitors of hydroxyurea-induced Chk1 phosphorylation, primary screen, imaging, HeLa, phospho-Chk1 nuclear intensity (AID 1187); conditions: hydroxyurea-induced phospho-Chk1 immunofluorescence imaging, higher = more signal

SMILES	composite z-score [1]	composite z-score (XIP peptide (Xip251-270))	z-score [2]	z-score [3]	z-score [4]	z-score [5]
COC(=O)[C@@]1(Cc2ccc(F)cc2)[C@H]2c3cc(C(=O)N(C)C)n(Cc4ccccn4)c3C[C@H]2CN1C(=O)c1ccccc1	-0.0593 (inactive)	0.352	-0.393	-5.64 (inactive)	0.412 (inactive)	0.427 (inactive)
CN1C(=O)C2C(C1=O)C1C=C(c3ccc(CO)cc3)C2C(C2CC2)N1Cc1cc2c(cc1Br)OCO2 (stereo unspecified)	2.71 (inactive)	0.832	-2.16	-4.5 (inactive)	-0.369 (inactive)	-0.327 (inactive)
CCCNC(=O)[C@@]1(c2ccc([N+](=O)[O-])cc2)CC(=O)N(CC23CC4CC(CC(C4)C2)C3)[C@@H]1c1ccc(CO)cc1I	1.18 (inactive)	0.59	-1.55	-3.75 (inactive)	-0.28 (inactive)	-0.51 (inactive)
CCCNC(=O)[C@@]1(C)c2ccccc2C(=O)N(Cc2cc(C(F)(F)F)cc(C(F)(F)F)c2)[C@H]1c1ccc(CO)cc1	0.977 (inactive)	0.665	-1.63	-4.26 (inactive)	-0.0596 (inactive)	-0.0865 (inactive)
C=C(CCCC)/C(=C/C[C@@H](OC(=O)c1ccncc1)c1ccc(CO)o1)c1cc(C(=O)OC)ccc1OC	0.611 (inactive)	0.83	-0.519	-3.68 (inactive)	-0.762 (inactive)	-1.65 (inactive)
O=S(=O)(NCCCO)c1ccc(Br)cc1	-0.2 (inactive)	0.0425	0.327	0.533 (inactive)	-0.868 (inactive)	-0.953 (inactive)
O=C(CS)NCCCCCCNC(=O)[C@H]1C[C@H]2C(=O)N3CCC[C@H]3C(=O)N2[C@H]1c1ccc(O)cc1	0.573 (inactive)	0.646	-0.38	-2.8 (inactive)	-0.508 (inactive)	-0.19 (inactive)
COCCOC(=O)N1C(=O)[C@@]2(c3ccccc31)[C@H](c1ccc(O)cc1)N1[C@H](c3ccccc3)[C@H](c3ccccc3)OC(=O)[C@H]1[C@@H]2C(N)=O	-0.728 (inactive)	-0.0106	0.346	-5.26 (inactive)	-0.0882 (inactive)	-0.282 (inactive)
C=C(CCCC)C(=O)CC[C@@H](OC(=O)c1ccccc1-c1ccccc1C(=O)O)c1ccc(CO)o1	0.412 (inactive)	0.432	1.61	-5.58 (inactive)	0.629 (inactive)	0.717 (inactive)
CCCCCN1CC=CC23O[C@@H]4C=CCCOC(=O)C4[C@H]2C(=O)N(CCCO)[C@@H]3C1=O (stereo partly specified)	0.0154 (inactive)	0.466	-1.54	-3.33 (inactive)	-0.299 (inactive)	-0.688 (inactive)
COCCOC(=O)N1C(=O)[C@@]2(c3cc(C#Cc4ccc(OC)cc4)ccc31)[C@H](c1ccc(O)cc1)N1[C@H](c3ccccc3)[C@H](c3ccccc3)OC(=O)[C@H]1[C@@H]2C(=O)N1CCN(c2ncccn2)CC1	0.164 (inactive)	0.596	-1.86	-0.821 (inactive)	0.187 (inactive)	0.302 (inactive)
C=CCC(OC(C)=O)[C@@H]1[C@@H](N(Cc2cc3ccccc3o2)C(=O)c2cccc3ccccc23)c2cc(OCCCO)ccc2N1C(=O)Cc1ccc2ccccc2c1 (stereo partly specified)	-0.0088 (inactive)	-0.102	-1.73	-1.02 (inactive)	-0.394 (inactive)	0.15 (inactive)
C=C[C@H](OC)[C@@H](OC(=O)Nc1ccc(SC)cc1)c1ccc(OCCO)cc1	0.591 (inactive)	-0.0661	0.194	-5.62 (inactive)	0.259 (inactive)	0.654 (inactive)
C=C(C(=O)CC[C@@H](OC(C)=O)c1ccc(OCCO)cc1)C(C)C	0.564 (inactive)	0.101	-1.42	-3.67 (inactive)	0.598 (inactive)	0.147 (inactive)
COCCOC(=O)N1C(=O)[C@@]2(c3cc(C#CCC(C(=O)OC)C(=O)OC)ccc31)[C@H](c1ccccc1OCCO)N1[C@H](c3ccccc3)[C@H](c3ccccc3)OC(=O)[C@H]1[C@@H]2C(=O)Nc1nc2ccccc2s1	0.83 (inactive)	0.862	-1.53	3.51 (inactive)	-0.5 (inactive)	-0.31 (inactive)
CCOC(=O)C[C@H]1[C@H](OC(=O)c2ccccc2-c2ccccc2)[C@@H](NC(=O)c2ccc(-c3ccccc3)cc2)c2cc(OCCCO)ccc2N1C(=O)c1ccccc1	0.788 (inactive)	0.79	-1.43	-1.95 (inactive)	-0.189 (inactive)	0.151 (inactive)
COC(=O)c1nc2oc1CC[C@@H](CO)NC(=O)N(C)Cc1cn(nn1)C[C@H](Cc1ccccc1)NC2=O	0.827 (inactive)	0.969	1.24	-1.31 (inactive)	-0.0288 (inactive)	-0.455 (inactive)
[N-]=[N+]=NCc1ccccc1[C@H]1OC(c2ccc(OCCCO)cc2)=N[C@@]1(Cc1ccccc1)C(=O)NCC(O)CO (stereo partly specified)	0.701 (inactive)	0.306	-2.48	-3.47 (inactive)	0.105 (inactive)	0.231 (inactive)
Cc1ccc(F)cc1S(=O)(=O)N[C@@H]1CCN(Cc2ccc(C(F)(F)F)cc2)C1	0.0254 (inactive)	-0.496	-0.433	-5.99 (inactive)	-0.619 (inactive)	-0.441 (inactive)
C=C(C(=O)CC[C@H](OC(=O)c1cccnc1)c1ccccc1OCCO)C(C)C	0.698 (inactive)	0.564	-2.3	-4.71 (inactive)	0.321 (inactive)	0.0728 (inactive)
Cc1ccc(N2C(=O)c3ccccc3[C@@H](C(=O)NCC(C)C)[C@@H]2c2ccc(CO)cc2)nc1	0.184 (inactive)	0.934	0.524	-0.985 (inactive)	-0.275 (inactive)	-0.387 (inactive)
[N-]=[N+]=NCc1ccccc1[C@@H]1OC(c2ccc(OCCCO)cc2)=N[C@]1(Cc1ccccc1N=[N+]=[N-])C(N)=O	0.411 (inactive)	0.785	-1.63	-3.75 (inactive)	0.135 (inactive)	0.278 (inactive)
O=C1OCC=C[C@H]2OC34C=CCN(Cc5ccccc5)C(=O)[C@H]3N(CCCO)C(=O)[C@@H]4[C@@H]12 (stereo partly specified)	1.09 (inactive)	0.212	-1.89	-4.31 (inactive)	-1.44 (inactive)	-0.938 (inactive)
CCCCC(=O)N(Cc1ccccc1F)[C@@H]1CC(C(=O)NCCO)=C[C@H](Oc2c(I)cc(CO)cc2OC)[C@H]1O	0.466 (inactive)	0.704	-1.66	-7.53 (inactive)	0.148 (inactive)	0.545 (inactive)
CC1(C)C(=O)C(c2ccccc2)=C2CN3C(=O)N(CCc4ccccc4)C(=O)C3(Cc3ccccc3)C=C21 (stereo unspecified)	1.7 (inactive)	-0.119	-1.34	-0.335 (inactive)	-0.0628 (inactive)	0.121 (inactive)
O=C1O[C@H](c2ccccc2)[C@H](c2ccccc2)N2[C@H]1[C@@H](C(=O)Nc1nc3ccccc3s1)[C@]1(C(=O)Nc3ccc(C#CC4=CCCCC4)cc31)[C@H]2c1ccc(OCCO)cc1	-0.172 (inactive)	0.656	-0.985	-11.7 (active)	0.0032 (inactive)	-0.515 (inactive)
